# Compound activity deposited in PubChem by National Center for Advancing Translational Sciences (NCATS).
# This is a sample that favours compounds with a hit; in the whole collection about 19% have one here.
# TDP1 cell noCPT = qHTS for Inhibitors of human tyrosyl-DNA phosphodiesterase 1 (TDP1): qHTS in cells in absence of CPT; Potency, µM (highest dose often 46.2 µM), without a hit: top-dose activity change, negative = growth inhibition, usual class: inhibitors; 420,000 compounds, 15% hits; DT40 Tdp1-/- hTDP1 cells, no CPT, ATP luminescence, 48 h; further: nearly all actives have a fitted effect of over 55% in size
#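 Luminescent ATP content (CellTiter-Glo) served as the growth readout. Knockout chicken DT40 cells expressing human TDP1 were exposed to compounds without camptothecin for a minimum 48 hr at 37 °C.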
# HT1080NT lethal = kills 2HG-producing HT-1080-NT fibrosarcoma cells | HT-1080-NT fibrosarcoma viability, CellTiter-Glo ATP luminescence, 48 h | Potency, µM (titrated, usually from 46.1 µM), without a hit: at the top dose activity, negative = less viability, actives largely listed as cytotoxic | 360,000 compounds, 1.6% hits;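 further: NT is the 2HG producing partner of a matched IDH1 knockdown line; 0% = DMSO-treated cells and -100% = media-only wells without cells; nearly all actives have a fitted effect of over 55% in size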
#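 A 48-hour cytotoxicity screen used HT-1080-NT cells plated 2 hours before compound delivery. ATP-based CellTiter-Glo luminescence measured viability, normalized to DMSO and no-cell controls.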
# DT40 TDP1 CPT = growth inhibition of DT40 Tdp1-/-;hTDP1 cells with camptothecin (screen for TDP1 inhibitors); Potency, µM (series often up to 46.2 µM), without a hit: at the highest dose activity change, negative = growth inhibition, usual class: inhibitors; chicken DT40 Tdp1-/-;hTDP1 cells + 20 nM CPT, ATP luminescence, 48 h; AID 686979; 420,000 compounds, 12% hits; further: nearly all actives have a fitted effect of over 55% in size
#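 Chicken DT40 Tdp1-/- cells stably complemented with human TDP1 were seeded at 400 cells/well in medium containing 20 nM camptothecin, exposed to pin-transferred compounds, and grown at 37 °C for at least 48 hr. Viability was read as ATP luminescence.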
# KB-V1 cytotox = kills drug-selected multidrug resistant KB-V1 cells; KB-V1 MDR cells viability, CellTiter-Glo, 72 h; Potency, µM (highest dose often 46.1 µM), most hits filed as cytotoxic; 400,000 compounds, 3.4% hits; further: nearly all actives have a fitted effect of over 60% in size
#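 KB-V1, DMEM (no phenol red) + 10% FBS; cpd pin-transferred, titration series; 72 h, 37 degrees C; CellTiter-Glo, luminescence. Data normalized, curve-fit.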
# KB-3-1 cytotox = KB-3-1 parental cell cytotoxicity | KB-3-1 viability, CellTiter-Glo ATP luminescence, 72 h | Potency, µM (series often up to 46.1 µM), actives largely listed as cytotoxic | 400,000 compounds, 1.4% hits; further: nearly all actives have a fitted effect of over 60% in size
#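 Cytotoxicity in the drug-sensitive parental line KB-3-1 was scored as loss of CellTiter-Glo luminescence following 72 h incubation with compound. Values come from curve fitting of normalized concentration-response data.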
# HT1080 IDH1KD tx = kills HT-1080 cells with IDH1 knockdown; 360,000 compounds, 2% hits; HT-1080 IDH1 knockdown viability, ATP luminescence, 48 h; Potency, µM (titrated, usually from 46.1 µM), for the others: at the top dose activity, negative = toxicity, hits mostly cytotoxic; AID 686971;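 further: 0% = DMSO wells and -100% = cell-free medium wells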
#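 Knockdown cells (IDH1KD HT-1080) received compounds 2 h after plating at 750 cells/well and were kept 48 h at 37 °C in 5% FBS RPMI. A CellTiter-Glo luminescence read gave % activity for curve fitting.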
# Numbers without * were called inactive; i = inactive; ? = inconclusive; . = no result given; [ ] = dose if it differs, or a comment. The call rests on the fitted dose curve; in most records, active means well fitted curve in the direction sought with a large enough effect; inconclusive means small, poorly fitted or top-dose-only effect, or another doubt; inactive means no such curve, though single readings can be large; an effect the other way counts as inactive or inconclusive. Unless noted, on the % scale 0 is the no-effect control and ±100 the full control effect; potency means the concentration at half of the fitted maximal effect.
SMILES,TDP1 cell noCPT,HT1080NT lethal,DT40 TDP1 CPT,KB-V1 cytotox,KB-3-1 cytotox,HT1080 IDH1KD tx
CCC1(CC)C(=O)NC(=NCCc2c[nH]c3ccccc23)NC1=O,9%,6%,-1%,i,i,0%
CC(=O)OC(C)(C)/C=C/C(=O)[C@](C)(O)[C@H]1[C@H](O)C[C@@]2(C)[C@@H]3CC=C4[C@H](C[C@H](O)C(=O)C4(C)C)[C@]3(C)C(=O)C[C@]12C,0.0073µM*,0.082µM*,0.046µM*,8.2µM*,0.15µM*,0.033µM*
CCN(CC)c1ccccc1,-7%,18%,-4%,i,i,6%
Cc1nc2cc(-c3cccc(F)c3)nn2c(C)c1CCC(=O)N1CCC2(CC1)OCCO2,?,3%,16µM*,?,i,15%
Cc1ccc(-n2nc(C)c3c2NC(=O)CSC3c2ccc(O)cc2)cc1Cl (stereo not given),?,.,-26%,i,23µM*,.
Cn1cc(C(O)CN2CCCCC2)c2ccccc21 (stereo not given),-13%,0%,3%,i,i,-1%
COC(=O)C1=C(c2ccc(OC(F)(F)F)cc2)C[C@@H]2CC[C@H]1N2C(=O)NCc1cc(C)oc1C(F)(F)F,21µM*,-11%,?,?,?,?
CCC(=O)OC1CCC2C3CCc4cc(O)ccc4C3CC[C@]12C (stereo not given in full),21µM*,.,21µM*,.,.,.
C=CCN1CC[C@]23c4c5ccc(O)c4O[C@H]2[C@@H](O)C=C[C@H]3[C@H]1C5,?,.,7%,.,.,.
O[C@@H]1CCCN2C[C@@H](O)[C@@H](O)C12 (stereo not given in full),-2%[166 µM],.,-4%[166 µM],.,.,.
